From PubChem BioAssay AID488837 (National Center for Advancing Translational Sciences (NCATS), 2010)
In all, about 330,000 compounds went through this assay and about 20 (0.006%) were called active. Not shown: some 1% with an inconclusive outcome. Calls come from the whole dose curve; as a rule, active = well fitted inhibition curve with a large enough effect; inconclusive = small, poorly fitted or top-dose-only effect, or effect the other way; inactive = flat fitted curve, though single readings scatter. Shown is part of a subset that was picked to be rich in actives.

target: Protein phosphatase EYA2 (Homo sapiens) (UniProt O00167); assay: qHTS Assay for Inhibitors of the Phosphatase Activity of Eya2; settings: recombinant Eya2, OMFP fluorescence dephosphorylation (OMFP is methylfluorescein phosphate); series mostly up to 76.9 µM
Sequence (O00167 whole entry, looked up, the tested form may be a part): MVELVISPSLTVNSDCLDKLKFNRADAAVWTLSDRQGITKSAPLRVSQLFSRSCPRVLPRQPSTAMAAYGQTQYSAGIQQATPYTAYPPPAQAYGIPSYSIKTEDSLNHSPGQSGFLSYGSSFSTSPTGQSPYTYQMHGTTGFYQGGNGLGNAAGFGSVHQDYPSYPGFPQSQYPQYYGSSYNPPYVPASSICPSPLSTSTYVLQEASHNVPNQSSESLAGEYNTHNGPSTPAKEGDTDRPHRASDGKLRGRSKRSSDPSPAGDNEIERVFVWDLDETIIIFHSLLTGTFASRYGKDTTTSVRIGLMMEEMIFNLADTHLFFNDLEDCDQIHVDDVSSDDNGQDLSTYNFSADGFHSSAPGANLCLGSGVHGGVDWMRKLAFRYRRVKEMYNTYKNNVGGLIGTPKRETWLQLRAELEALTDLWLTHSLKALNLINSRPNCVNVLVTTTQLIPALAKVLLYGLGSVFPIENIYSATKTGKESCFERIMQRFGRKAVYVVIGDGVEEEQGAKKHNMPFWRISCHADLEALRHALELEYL
From the text: The Eya family of proteins are essential co-activators of the Six1 transcription factor. Six1 is a developmental gene that is abnormally re-expressed in a large percentage of breast cancers. This over-expression plays a causal role in the initiation and metastatic development of breast cancers. The Eya family of proteins was also found to contain a unique HAD phosphatase domain with protein tyrosine phosphatase activity which can potentially play a role in Six1-mediated breast tumorigenesis. […] We have developed and optimized a 1536 well fluorescence-based HTS assay targeting the phosphatase activity of Eya2. Inhibitors found against Eya2 could serve as potential therapeutic tools to inhibit Six1-mediated breast tumorigenesis and to increase the efficiency of radiation and certain chemo therapy. These inhibitors could also be used as chemical probes to study the function of Eya2's phosphatase activity and its role in Six1-mediated breast tumorigenesis.
The Eya2 enzyme was kindly provided by the laboratory of Dr. Rui Zhao. The 3-O-methyl-fluorescein phosphate (OMFP) substrate and all buffer reagents were purchased from Sigma Aldrich. qHTS Assay Setup: 1. Buffer- 50 mM HEPES pH 7.5, 50 mM NaCl, 5 uM MgCl2, 0.05% BSA, 1 mM DTT. 2. OMFP Stock- 10 mM solution prepared in 100% DMSO and stored in single use aliquots at -20C. Assay Procedure- 1. Dispense 1.5 ul per well of Eya2 at 0.2 uM in black medium binding 1536 well Greiner plate 2. Transfer 23 nl of compound and control compound (EGTA) to plate 3. Incubate at ambient for 10 minutes 4. Dispense 1.5 ul per well of OMFP at 50 uM 5. Incubate at ambient for 10 minutes 6. Read on ViewLux using Excitation = 485 nm, Emission = 525 nm

Compound | activity, negative = inhibition
CCOC(=O)C1CN(S(=O)(=O)c2ccc(F)cc2)C1 | inactive
Cc1ccc(C2(C(F)(F)F)N=C3Sc4cc(C)cc(C)c4N3C(=O)N2)cc1 (stereo not given) | inactive
CSc1ccc(Cl)c(C(=O)OCC(=O)N2CCNC2=O)c1 | inactive
COc1ccc(Cl)cc1NC(=O)CCS(=O)(=O)c1ccc(Br)cc1 | inactive
O=C(Nc1ccc(OCC(=O)N2CCOCC2)cc1)c1cc(F)c(F)cc1Cl | inactive
N/C(=N\OS(=O)(=O)c1cccc([N+](=O)[O-])c1)c1ccncc1 | inactive
COc1ccc(-c2nc(CS(=O)(=O)CC(=O)NCc3cccc(Br)c3)c(C)o2)cc1 | inactive
CC(CC(=O)Nc1ccc(F)cc1F)S(=O)(=O)c1ccc2c(c1)NC(=O)CO2 (stereo not given) | inactive
O=C(CN(C(=O)c1csnn1)c1cccc(F)c1)NCc1ccc(F)cc1 | inactive
O=C(NCc1ccco1)C1CCCN1S(=O)(=O)c1ccccc1C(F)(F)F (stereo not given) | inactive
N#CCC(=O)NC(=O)NCC1CC1 | inactive
S=c1[nH]ccn1-c1ccc(Cl)cc1 | inactive
Cc1ccc(NS(=O)(=O)c2ccc3c(c2)NC(=O)CO3)cc1 | inactive
CC(C)CN(C(=O)CN1CCN(S(=O)(=O)c2ccccc2)CC1)c1c(N)n(CC(C)C)c(=O)[nH]c1=O | inactive
CC(C)(O)C#Cc1ncc(C(F)(F)F)cc1Cl | inactive
Cc1cc(=O)[nH]c(N/N=C/c2c(C)nn(-c3ccccc3Cl)c2Cl)n1 | inactive
CC(=O)c1c(N2CCOCC2)nc(=S)n(Cc2ccccc2)c1C | inactive
CCCCCCCNc1nc(Cl)nc(NCCO)n1 | inactive
Cc1ccc(CC2C(=O)N(c3ccc(F)cc3)C(=O)C2C)cc1 (stereo not given) | inactive
O=C(CN1CCN(S(=O)(=O)c2ccc3ccccc3c2)CC1)NC(=O)NC1CCCCC1 | inactive
CCC(=O)Nc1cc(C(F)(F)F)ccc1N1CCCC1 | inactive
Cc1ccc(NC(=O)N2CCSc3ccccc32)cc1 | inactive
CCNc1nc(Oc2ccc(C(=O)OC)cc2)nc(N2CCOCC2)n1 | inactive
Cc1ccc2c(Cl)c(C(=O)NCCCn3ccnc3)sc2c1 | inactive
Cc1csc(=O)n1CC(=O)OCC(=O)N(CC(C)C)c1c(N)n(Cc2ccccc2)c(=O)[nH]c1=O | inactive

Compound | activity, negative = inhibition
O=S(=O)(/C=C/c1ccccc1)NCCc1ccccn1 | inactive
CCN1CCN(c2nc(Nc3cc(OC)ccc3OC)nc(Nc3cc(OC)ccc3OC)n2)CC1 | inactive
O=C(Cc1ccccc1Cl)N1CCN(c2ccccn2)CC1 | inactive
CCN(CC(=O)NC1CCS(=O)(=O)C1)S(=O)(=O)c1ccccc1 (stereo not given) | inactive
CCN(CC)Cc1c(C(=O)N/N=C/c2cccc(OCc3ccc(F)cc3)c2)nnn1-c1nonc1N | inactive
Cc1cc(SCC(=O)NCCN2C(=O)CSC2=O)nc2ccccc12 | inactive
C[C@@H](CN1CCC[C@H]1CN1C(N)=NC[C@@H]1Cc1ccccc1)N1C[C@@H](Cc2ccccc2)N(CCCC2CCCC2)C1=N | inactive
O=C(CS(=O)(=O)c1ccc(C(F)(F)F)cn1)NNC(=O)c1ccccc1 | inactive
O=C(OC1CCOC1=O)c1ccc(-c2nc3ccccc3s2)s1 (stereo not given) | inactive
CN(Cc1nc2ccc(F)cc2[nH]1)Cc1nc(CC2CC2)no1 | inactive
CN(CC(=O)Nc1c(Cl)cccc1Cl)C(=O)CC1OC(=O)c2ccccc21 (stereo not given) | inactive
CCOc1ccc(Br)cc1S(=O)(=O)Nc1ccc(S(=O)(=O)Nc2cc(C)on2)cc1 | inactive
O=C(CCc1ccc(S(=O)(=O)N2CCOCC2)cc1)Nc1ccc2ccccc2c1 | inactive
COc1ccc(C(=O)N2CCCN(C)CC2)c(OC)c1 | inactive
O=C(C[C@H]1C/C=C\C[C@@H](NC(=O)OCC2c3ccccc3-c3ccccc32)C(=O)O[C@@H](c2ccccc2)CNC1=O)N[C@H](CO)Cc1ccccc1 | inactive
Cc1ccc(CCn2c3c(c4ccccc42)CN(C)CC3)cn1 | inactive
COc1cc(NC(=O)c2ccccc2NS(=O)(=O)c2ccc(Cl)s2)cc(OC)c1 | inactive
O=C1COc2ccc(C(=O)COC(=O)C3CC(O)CN3S(=O)(=O)c3ccc(Cl)cc3)cc2N1 (stereo not given) | inactive
COc1ccc(-c2cc(C(F)(F)F)nc(S(C)(=O)=O)n2)cc1OC | inactive
CCCCNS(=O)(=O)c1ccc(S(=O)(=O)n2cnc3ccccc32)cc1 | inactive
CN(C)S(=O)(=O)c1ccc(N2CCCC2)c(C(=O)NCc2ccccc2)c1 | inactive
O=S1(=O)N=C(N(CCO)/N=C/c2ccccc2F)c2ccccc21 | inactive
CCn1ccnc1CN(C)C(=O)c1ccc2nc(Cc3ccc(OC)cc3)oc2c1 | inactive
CCOc1ccc(C(=O)CCC(=O)Nc2ccncc2)cc1 | inactive
CCS(=O)(=O)c1ccc(-c2cccc(NC(=O)c3ccc(Br)o3)c2)nn1 | inactive
